Screening data from PubChem.
PGC1a acetyl inh – modulators of PGC1a acetylation; U2OS PGC1a acetylation, AlphaScreen anti-acetyl-lysine; with virally co-expressed GCN5 acetyltransferase; inhibition, % at 15.6 µM; 350,000 tested, 0.17% active; AID 651687;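 active = every replicate shows inhibition of at least 40%; inconclusive = mean inhibition at least 40% but some replicate below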;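 also: 0% = neutral control wells and 100% = positive control wells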
HIF act – HIF pathway transcriptional activation | U2OS HRE-luciferase reporter, luminescence; normalized: DMSO 0%, desferrioxamine 100% | 300,000 tested, 0.32% active | activation, % at 7.5 µM (by protocol);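 active = mean activation of at least 10% of the iron chelator positive control signal, with at least half of replicates also reaching 10%; inconclusive = mean and replicate majority disagree about reaching 10%; inactive = mean and most replicates under 10%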
Rce1 inhib – inhibitors of yeast Ras-converting enzyme; Q03530; yeast membranes, quenched prenylated peptide cleavage fluorescence; calls only; 290,000 tested, 0.27% active;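 active = fall in fluorescence gain of 50% or more versus controls, with final raw signal at or below 3038400; inconclusive = same 50% fall but final raw signal above 3038400; inactive = fall in fluorescence gain under 50%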;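 also: plate controls were neutral control wells for no effect and wells lacking membranes for full effect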
Target sequence (Q03530 whole entry, looked up): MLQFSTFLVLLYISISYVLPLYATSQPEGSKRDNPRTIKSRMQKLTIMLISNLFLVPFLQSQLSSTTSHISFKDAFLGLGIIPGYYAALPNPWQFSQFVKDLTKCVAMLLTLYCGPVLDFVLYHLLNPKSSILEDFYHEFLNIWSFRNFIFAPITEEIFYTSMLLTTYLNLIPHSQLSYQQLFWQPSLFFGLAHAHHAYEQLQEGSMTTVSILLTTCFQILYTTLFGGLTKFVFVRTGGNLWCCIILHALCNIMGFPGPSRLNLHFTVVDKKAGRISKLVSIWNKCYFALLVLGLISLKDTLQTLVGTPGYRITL
AI-2 QS mod – modulators of Vibrio harveyi AI-2 quorum sensing system. Vibrio harveyi JMH597 AI-2 luminescence/OD600 ratio, 9 h; hits give low values; strain lacks LuxN and CqsS sensors; 0 = neutral-control median. activity change, % at 7.5 µM. 300,000 tested, 0.4% active; in the data active = activity change below about -75%, passing the limit was not always enough; inconclusive = no clear call, values can overlap the other calls;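 also: luminescence divided by OD600 gain over 9 h not by final OD600 alone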
C2C12 statin – suppression of simvastatin myotoxicity; C2C12 myotubes + simvastatin, ATP luminescence, 48 h; scaled: DMSO 0, geranylgeraniol control 100; rescue of ATP level, % at 7.49 µM; 330,000 tested, 0.78% active;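 active = mean ATP rescue above about 67%, or every replicate alone reaching that limit, limit read from the data, passing the limit was not always enough; inconclusive = no clear call, values can overlap the other calls; inactive = mean under the limit and some replicate under it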;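 also: myotubes were challenged with 10 µM simvastatin during compound exposure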
* hit, by the source's call. Hits are enriched below; roughly 1.3% of the tested compounds scored in any of these assays.

Results for C[C@H]1CCCCO[C@@H](CN(C)C(=O)NC2CCCCC2)[C@@H](C)CN([C@@H](C)CO)C(=O)c2cc(NS(=O)(=O)c3cccs3)ccc2O1 ?
PGC1a acetyl inh: 2.2; C2C12 statin: 44.6

Results for COCC(=O)Nc1ccc2c(c1)OC[C@@H](C)N(C(=O)CC1CC1)C[C@H](C)[C@H](OC)CN(C)C2=O ?
PGC1a acetyl inh: 1.4

How did CCOC(=O)C(C)C1(O)c2ccccc2-c2ncccc21 (configuration not stated) do in these assays?
PGC1a acetyl inh: -2.6; HIF act: 0.3; Rce1 inhib: inactive; AI-2 QS mod: 7.6; C2C12 statin: 106.2*

How did COc1ccc(Cn2nnnc2CN2CCOCC2)cc1 do in these assays?
PGC1a acetyl inh: 2.3; HIF act: -0.1; Rce1 inhib: inactive; AI-2 QS mod: 35.9; C2C12 statin: 11.3

Results for CCCCN(C(=O)c1c(C)[nH]c(C(=O)OCC)c1C)c1ccccc1 ?
PGC1a acetyl inh: 17.4; HIF act: 10.4*; Rce1 inhib: inactive; AI-2 QS mod: 15.2; C2C12 statin: -18.3

Results for OC(CC1CC12c1ccccc1-c1ncccc12)(c1ccccc1)c1ccccc1 (configuration not stated) ?
PGC1a acetyl inh: -3.2; HIF act: -0.7; Rce1 inhib: inactive; AI-2 QS mod: 13.9; C2C12 statin: -5.0

What do the screens show for `Cc1ccc(S(=O)(=O)N(C)C[C@H]2Oc3ccc(NC(=O)Nc4cccc5ccccc45)cc3C(=O)N([C@@H](C)CO)C[C@@H]2C)cc1`?
PGC1a acetyl inh: 2.0; C2C12 statin: 6.2

Results for COc1ccc(S(=O)(=O)Nc2ccccc2C)cc1C(=O)N1CCOCC1 ?
PGC1a acetyl inh: 102.4*; HIF act: -0.3; Rce1 inhib: inactive; AI-2 QS mod: 6.2; C2C12 statin: 9.1

Results for C/C(=N\OCc1nc2ccccc2c(=O)n1/N=C/c1cc(C)cc([N+](=O)[O-])c1O)c1ccccc1 ?
PGC1a acetyl inh: 6.5; HIF act: 9.6*; Rce1 inhib: inactive; AI-2 QS mod: 60.1; C2C12 statin: 2.0

Results for O=C(COC(=O)c1ccccc1NC(=O)c1ccco1)Nc1ncc(Cl)cc1Cl ?
PGC1a acetyl inh: -3.0; HIF act: -0.5; Rce1 inhib: inactive; AI-2 QS mod: -1.7; C2C12 statin: 94.1*

Results for CC(=O)N1c2ccc([N+](=O)[O-])cc2NC(=O)CC1C (configuration not stated) ?
HIF act: -0.2; Rce1 inhib: active; AI-2 QS mod: 11.5

What do the screens show for `C[C@@H]1CN([C@H](C)CO)C(=O)Cc2cc(NS(=O)(=O)c3cn(C)cn3)ccc2O[C@@H]1CN(C)Cc1ccc(-c2ccccc2)cc1`?
PGC1a acetyl inh: -5.2; C2C12 statin: 82.0*

Results for CCCCSC1=C(C#N)C(c2ccccc2C)CC(=O)N1 (configuration not stated) ?
PGC1a acetyl inh: 0.0; HIF act: 0.0; Rce1 inhib: inactive; AI-2 QS mod: 12.0; C2C12 statin: -16.1

What do the screens show for `COc1ccc(NC(=O)Nc2ccc3c(c2)C(=O)N([C@H](C)CO)C[C@@H](C)[C@@H](CN(C)Cc2ccc(C(F)(F)F)cc2)OCCCC[C@H](C)O3)cc1`?
PGC1a acetyl inh: -26.6; C2C12 statin: 157.9*

Results for CO[C@@H](C(=O)N(C)C[C@H]1OCc2ccccc2-c2c(n(C)c3ccccc23)C(=O)N([C@@H](C)CO)C[C@@H]1C)c1ccccc1 ?
PGC1a acetyl inh: 14.2

How did COc1ccc(CNC(=O)N(C)C[C@H]2OCc3ccccc3-c3c(n(C)c4ccccc34)C(=O)N([C@@H](C)CO)C[C@@H]2C)cc1 do in these assays?
PGC1a acetyl inh: 2.6

Results for Cc1ccccc1C(=O)Nn1cnc2ccccc2c1=O ?
PGC1a acetyl inh: -5.8; HIF act: 1.8; Rce1 inhib: inactive; AI-2 QS mod: 7.4

Results for CCN(CC)c1ccc(NC(=O)CSC(=O)c2ccccc2)cc1 ?
C2C12 statin: 1.8

How did O=C(CCc1nnc2n(Cc3ccc(Cl)cc3)c(=O)c3ccccc3n12)N1CCN(c2ccccn2)CC1 do in these assays?
PGC1a acetyl inh: -4.3; HIF act: -0.4; Rce1 inhib: inactive; AI-2 QS mod: 7.4; C2C12 statin: -13.3

What do the screens show for `NS(=O)(=O)c1cccc(NS(=O)(=O)c2ccc3ccccc3c2)c1`?
PGC1a acetyl inh: 10.0; HIF act: 3.6; Rce1 inhib: inactive; AI-2 QS mod: -96.9*; C2C12 statin: 19.8

What do the screens show for `COc1ccccc1-c1cn(CC[C@H]2CC[C@H](NC(=O)c3cnccn3)[C@@H](CO)O2)nn1`?
PGC1a acetyl inh: 12.9; C2C12 statin: 15.6

Results for Cc1cc2cc(CNC(=S)NCc3ccccc3)ccc2n1C ?
PGC1a acetyl inh: -5.5; HIF act: 0.4; Rce1 inhib: inactive; AI-2 QS mod: 2.9; C2C12 statin: -15.7

How did CCCC(=O)NC(=S)Nc1cccc(C(C)=O)c1 do in these assays?
PGC1a acetyl inh: -7.4; HIF act: 0.1; Rce1 inhib: inactive; AI-2 QS mod: -77.8*; C2C12 statin: 114.1*

How did O=C(/C=C/c1ccc2c(c1)OCO2)Nc1cccnc1 do in these assays?
PGC1a acetyl inh: -5.1; HIF act: 11.2*; Rce1 inhib: inactive; AI-2 QS mod: 20.5

What do the screens show for `O=C(Nc1nc(-c2ccccn2)cs1)c1cc(Cl)ccc1[N+](=O)[O-]`?
HIF act: 36.2*; Rce1 inhib: inactive; AI-2 QS mod: 74.1

How did O=C(c1cn(-c2ccccc2)nc1-c1cccs1)N1CCN(c2ccccn2)CC1 do in these assays?
PGC1a acetyl inh: -1.1; HIF act: 1.2; Rce1 inhib: active; AI-2 QS mod: 23.8; C2C12 statin: 18.9

What do the screens show for `O=C(C1CCC1)N1C[C@@H]2[C@H](c3ccccc31)[C@@H](CO)N2C(=O)Cc1ccccn1`?
PGC1a acetyl inh: -13.9; C2C12 statin: 4.7

Results for COc1ccccc1CNC(=O)C[C@H]1CC[C@@H]2[C@H](COC[C@H](O)CN2C(=O)Nc2ccc(Cl)cc2)O1 ?
PGC1a acetyl inh: 3.7; C2C12 statin: -20.8

What do the screens show for `Nc1nonc1C(=O)NCCN=Cc1ccccc1O`?
HIF act: -0.2; Rce1 inhib: inactive; AI-2 QS mod: 22.2; C2C12 statin: 4.3

How did C[C@@H]1CN([C@@H](C)CO)C(=O)c2cc(NC(=O)Nc3ccc(F)cc3)ccc2O[C@@H](C)CCCCO[C@H]1CN(C)Cc1ccncc1 do in these assays?
PGC1a acetyl inh: 1.9; C2C12 statin: 107.0*

How did C[C@@H]1CN([C@@H](C)CO)C(=O)c2cc(N(C)C)ccc2O[C@@H](C)CCCCO[C@@H]1CN(C)C(=O)Nc1ccc(C(F)(F)F)cc1 do in these assays?
PGC1a acetyl inh: 7.9; C2C12 statin: 0.4

How did O=C(NC(=S)NCCN1CCOCC1)c1ccc(Cl)cc1Cl do in these assays?
PGC1a acetyl inh: 0.2; HIF act: 0.8; Rce1 inhib: inactive; AI-2 QS mod: -1.0; C2C12 statin: 89.2*

What do the screens show for `COc1cccc(C(=O)NNC(=O)C2CC(C)=C(C)CC2C(=O)O)c1` (configuration not stated)?
PGC1a acetyl inh: -1.4; HIF act: 0.1; Rce1 inhib: inactive; AI-2 QS mod: 14.4; C2C12 statin: 98.5*

Results for O=c1c2ccccc2nc(/C=C/c2ccc([N+](=O)[O-])cc2)n1CCCO ?
PGC1a acetyl inh: 13.4; HIF act: -0.4; Rce1 inhib: inactive; AI-2 QS mod: 23.1

What do the screens show for `CC(C)NC(=O)Nc1ccc2c(c1)CC(=O)N([C@H](C)CO)C[C@H](C)[C@H](CN(C)C)O2`?
PGC1a acetyl inh: 6.9; C2C12 statin: -2.2
